# Experimental data from the supplement of paper PMC4466140.
# B1: unnamed (peptide)
# chain: NMLSRPRLAKLPSIR
# Assays:
# Assay in all cases: SPOT peptide array binding signal intensity (averaged, normalized) (arbitrary units (background-subtracted, floor 0; scale differs between SH3 domains)); higher = stronger binding of the SH3 domain to the peptide
# AgAbp1 = target: AgAbp1
# Outline: (§1)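 Detection of bound protein relied on anti-GST antibody, an HRP anti-mouse secondary and luminol, with imaging and quantification in Genespotter. The bound protein was GST-fused SH3 domains from four yeast species, incubated at 10 μg/ml overnight at 4°C in TBS-based blocking buffer on cellulose membranes carrying synthetic 15-mer peptides with cysteines replaced by serines. Binding signal is normalized, background-subtracted spot intensity averaged over replicates, in arbitrary units that differ between domains.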
# AgBbc1 = target: AgBbc1
# Outline: as §1
# AgBem1-D1 = target: AgBem1-D1
# Outline: as §1
# AgBzz1-D1 = target: AgBzz1-D1
# Outline: as §1
# AgBzz1-D2 = target: AgBzz1-D2
# Outline: as §1
# AgCyk3 = target: AgCyk3
# Outline: as §1
# AgFus1 = target: AgFus1
# Outline: as §1
# AgHof1 = target: AgHof1
# Outline: as §1
# AgHse1 = target: AgHse1
# Outline: as §1
# AgLsb1 = target: AgLsb1
# Outline: as §1
# AgLsb4 = target: AgLsb4
# Outline: as §1
# AgMyo5 = target: AgMyo5
# Outline: as §1
# AgNbp2 = target: AgNbp2
# Outline: as §1
# AgRvs167 = target: AgRvs167
# Outline: as §1
# AgSho1 = target: AgSho1
# Outline: as §1
# AgSla1-D1-D2 = target: AgSla1-D1-D2
# Outline: as §1
# AgSla1-D3 = target: AgSla1-D3
# Outline: as §1
# CaAbp1-D1 = target: CaAbp1-D1
# Outline: as §1
# CaAbp1-D2 = target: CaAbp1-D2
# Outline: as §1
# CaBbc1 = target: CaBbc1
# Outline: as §1
# CaBem1-D1 = target: CaBem1-D1
# Outline: as §1
# CaBzz1-D1 = target: CaBzz1-D1
# Outline: as §1
# CaBzz1-D2 = target: CaBzz1-D2
# Outline: as §1
# CaCyk3 = target: CaCyk3
# Outline: as §1
# CaFus1 = target: CaFus1
# Outline: as §1
# CaHof1 = target: CaHof1
# Outline: as §1
# CaHse1 = target: CaHse1
# Outline: as §1
# CaLsb1 = target: CaLsb1
# Outline: as §1
# CaLsb4 = target: CaLsb4
# Outline: as §1
# CaMyo5 = target: CaMyo5
# Outline: as §1
# CaNbp2 = target: CaNbp2
# Outline: as §1
# CaRvs167 = target: CaRvs167
# Outline: as §1
# CaRvs167-3 = target: CaRvs167-3
# Outline: as §1
# CaSho1 = target: CaSho1
# Outline: as §1
# CaSla1-D1-D2 = target: CaSla1-D1-D2
# Outline: as §1
# CaSla1-D3 = target: CaSla1-D3
# Outline: as §1
# ScAbp1 = target: ScAbp1
# Outline: as §1
# ScBbc1 = target: ScBbc1
# Outline: as §1
# ScBem1-D1 = target: ScBem1-D1
# Outline: as §1
# ScBzz1-D1 = target: ScBzz1-D1
# Outline: as §1
# ScBzz1-D2 = target: ScBzz1-D2
# Outline: as §1
# ScCyk3 = target: ScCyk3
# Outline: as §1
# ScFus1 = target: ScFus1
# Outline: as §1
# ScHof1 = target: ScHof1
# Outline: as §1
# ScHse1 = target: ScHse1
# Outline: as §1
# ScLsb1 = target: ScLsb1
# Outline: as §1
# ScLsb2 = target: ScLsb2
# Outline: as §1
# ScLsb3 = target: ScLsb3
# Outline: as §1
# ScLsb4 = target: ScLsb4
# Outline: as §1
# ScMyo3 = target: ScMyo3
# Outline: as §1
# ScMyo5 = target: ScMyo5
# Outline: as §1
# ScNbp2 = target: ScNbp2
# Outline: as §1
# ScPex13 = target: ScPex13
# Outline: as §1
# ScRvs167 = target: ScRvs167
# Outline: as §1
# ScSho1 = target: ScSho1
# Outline: as §1
# ScSla1-D1-D2 = target: ScSla1-D1-D2
# Outline: as §1
# ScSla1-D3 = target: ScSla1-D3
# Outline: as §1
# SpAbp1-D1 = target: SpAbp1-D1
# Outline: as §1
# SpBbc1 = target: SpBbc1
# Outline: as §1
# SpBzz1-D1 = target: SpBzz1-D1
# Outline: as §1
# SpBzz1-D2 = target: SpBzz1-D2
# Outline: as §1
# SpCyk3 = target: SpCyk3
# Outline: as §1
# SpHof1 = target: SpHof1
# Outline: as §1
# SpHof1-2 = target: SpHof1-2
# Outline: as §1
# SpHof1-3 = target: SpHof1-3
# Outline: as §1
# SpHse1 = target: SpHse1
# Outline: as §1
# SpLsb1 = target: SpLsb1
# Outline: as §1
# SpLsb4 = target: SpLsb4
# Outline: as §1
# SpMyo1 = target: SpMyo1
# Outline: as §1
# SpNbp2 = target: SpNbp2
# Outline: as §1
# SpPex13 = target: SpPex13
# Outline: as §1
# SpRvs167 = target: SpRvs167
# Outline: as §1
# SpSla1-D1-D2 = target: SpSla1-D1-D2
# Outline: as §1
# SpSla1-D3 = target: SpSla1-D3
# Outline: as §1
binder,measurement,setting,value
B1,SPOT peptide array binding signal intensity,AgAbp1,124
same,SPOT peptide array binding signal intensity,AgBbc1,16.5
same,SPOT peptide array binding signal intensity,AgBem1-D1,394
same,SPOT peptide array binding signal intensity,AgBzz1-D1,23
same,SPOT peptide array binding signal intensity,AgBzz1-D2,3
same,SPOT peptide array binding signal intensity,AgCyk3,≤ 0
same,SPOT peptide array binding signal intensity,AgFus1,458
same,SPOT peptide array binding signal intensity,AgHof1,331
same,SPOT peptide array binding signal intensity,AgHse1,2140
same,SPOT peptide array binding signal intensity,AgLsb1,3.25
same,SPOT peptide array binding signal intensity,AgLsb4,59
same,SPOT peptide array binding signal intensity,AgMyo5,≤ 0
same,SPOT peptide array binding signal intensity,AgNbp2,362
same,SPOT peptide array binding signal intensity,AgRvs167,4.33
same,SPOT peptide array binding signal intensity,AgSho1,388
same,SPOT peptide array binding signal intensity,AgSla1-D1-D2,27
same,SPOT peptide array binding signal intensity,AgSla1-D3,4.5
same,SPOT peptide array binding signal intensity,CaAbp1-D1,822
same,SPOT peptide array binding signal intensity,CaAbp1-D2,754
same,SPOT peptide array binding signal intensity,CaBbc1,165
same,SPOT peptide array binding signal intensity,CaBem1-D1,526
same,SPOT peptide array binding signal intensity,CaBzz1-D1,184
same,SPOT peptide array binding signal intensity,CaBzz1-D2,69.8
same,SPOT peptide array binding signal intensity,CaCyk3,46
same,SPOT peptide array binding signal intensity,CaFus1,1210
same,SPOT peptide array binding signal intensity,CaHof1,0.25
same,SPOT peptide array binding signal intensity,CaHse1,183
same,SPOT peptide array binding signal intensity,CaLsb1,2
same,SPOT peptide array binding signal intensity,CaLsb4,290
same,SPOT peptide array binding signal intensity,CaMyo5,46.5
same,SPOT peptide array binding signal intensity,CaNbp2,1250
same,SPOT peptide array binding signal intensity,CaRvs167,97.2
same,SPOT peptide array binding signal intensity,CaRvs167-3,60.5
same,SPOT peptide array binding signal intensity,CaSho1,1490
same,SPOT peptide array binding signal intensity,CaSla1-D1-D2,663
same,SPOT peptide array binding signal intensity,CaSla1-D3,254
same,SPOT peptide array binding signal intensity,ScAbp1,424
same,SPOT peptide array binding signal intensity,ScBbc1,3.5
same,SPOT peptide array binding signal intensity,ScBem1-D1,21
same,SPOT peptide array binding signal intensity,ScBzz1-D1,22
same,SPOT peptide array binding signal intensity,ScBzz1-D2,29.5
same,SPOT peptide array binding signal intensity,ScCyk3,35
same,SPOT peptide array binding signal intensity,ScFus1,826
same,SPOT peptide array binding signal intensity,ScHof1,28
same,SPOT peptide array binding signal intensity,ScHse1,2110
same,SPOT peptide array binding signal intensity,ScLsb1,71.5
same,SPOT peptide array binding signal intensity,ScLsb2,≤ 0
same,SPOT peptide array binding signal intensity,ScLsb3,570
same,SPOT peptide array binding signal intensity,ScLsb4,112
same,SPOT peptide array binding signal intensity,ScMyo3,13.5
same,SPOT peptide array binding signal intensity,ScMyo5,≤ 0
same,SPOT peptide array binding signal intensity,ScNbp2,370
same,SPOT peptide array binding signal intensity,ScPex13,142
same,SPOT peptide array binding signal intensity,ScRvs167,43
same,SPOT peptide array binding signal intensity,ScSho1,962
same,SPOT peptide array binding signal intensity,ScSla1-D1-D2,389
same,SPOT peptide array binding signal intensity,ScSla1-D3,418
same,SPOT peptide array binding signal intensity,SpAbp1-D1,610
same,SPOT peptide array binding signal intensity,SpBbc1,1
same,SPOT peptide array binding signal intensity,SpBzz1-D1,333
same,SPOT peptide array binding signal intensity,SpBzz1-D2,13
same,SPOT peptide array binding signal intensity,SpCyk3,3
same,SPOT peptide array binding signal intensity,SpHof1,100
same,SPOT peptide array binding signal intensity,SpHof1-2,59.2
same,SPOT peptide array binding signal intensity,SpHof1-3,1590
same,SPOT peptide array binding signal intensity,SpHse1,2030
same,SPOT peptide array binding signal intensity,SpLsb1,10.5
same,SPOT peptide array binding signal intensity,SpLsb4,859
same,SPOT peptide array binding signal intensity,SpMyo1,24.8
same,SPOT peptide array binding signal intensity,SpNbp2,577
same,SPOT peptide array binding signal intensity,SpPex13,74
same,SPOT peptide array binding signal intensity,SpRvs167,32.2
same,SPOT peptide array binding signal intensity,SpSla1-D1-D2,8
same,SPOT peptide array binding signal intensity,SpSla1-D3,194
